High-throughput results: PubChem BioAssay, National Center for Advancing Translational Sciences (NCATS)
Pol eta inh-1: inhibitors of human DNA polymerase eta | Q9Y253 | recombinant Pol eta, fluorescent DNA replication assay | Potency, µM (doses to about 114 µM), inactives show top-dose activity change, negative = inhibition, actives largely listed as inhibitors | 1.2% of 390,000 active; further: on the % scale 0 is the no-effect control and ±100 the full control effect
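Pol eta (10 nM) was preincubated with compounds for 15 min at room temperature, after which fluorescent replication substrate (50 nM final) was added to start the reaction. Fluorescence was read kinetically at 0 and 10 min.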
FEN1 inhibitor: inhibitors of human flap endonuclease 1; Potency, µM (top dose mostly 114 µM), for the others: at the top dose activity change, negative = inhibition, most hits filed as inhibitors; Recombinant FEN1 flap cleavage, fluorescence, 15 min; P39748; 0.35% of 390,000 active; further: on the % scale 0 is the no-effect control and ±100 the full control effect; nearly all actives have a fitted effect of over 65% in size
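Enzyme 10 nM, 15 min RT preincubation with compound; start with substrate 50 nM final; reads at 0 and 15 min; qHTS titration, four-parameter Hill fit.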
Pol iota inh: inhibitors of human DNA polymerase iota; Q9UNA4; Pol iota fluorescent replication assay, 10 min; Potency, µM (titrated, usually from 115 µM), for inactives: top-dose activity, negative = inhibition, most hits filed as inhibitors; 1% of 390,000 active
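Fluorescent replication assay read twice, at 0 min and 10 min after adding 50 nM (final) substrate. Enzyme (10 nM) and compounds were first incubated 15 min at room temperature; enzyme-free buffer wells were negative controls.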
PGK inhibitor: blocks T. brucei phosphoglycerate kinase; PGK/GAPDH coupled, Kinase-Glo luminescence, 60 min; Potency, µM (highest dose often 57.5 µM), inactives show at the highest dose activity change, negative = inhibition, usual class: inhibitors; 0.043% of 380,000 active; further: on the % scale 0 is the no-effect control and ±100 the full control effect; nearly all actives have a fitted effect of over 60% in size
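Luminescent ATP detection (Kinase-Glo Plus) follows a 60-minute room-temperature incubation, with wells lacking PGK as controls. Buffer: 100 mM TEA (pH 7.6), 5 mM MgCl2, 0.01% Tween-20. Coupling enzyme GAPDH (100 nM final) supplies unstable 1,3-BPG in-well.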
Pol kappa inh-1: inhibitors of human DNA polymerase kappa. purified Pol kappa, fluorescent DNA synthesis assay, 10 min. Potency, µM (doses to about 107 µM), for inactives: at the highest dose activity, negative = inhibition, usual class: inhibitors. 0.53% of 400,000 active. AID 588579; further: on the % scale 0 is the no-effect control and ±100 the full control effect
Target sequence (Q9UBT6 whole entry, looked up): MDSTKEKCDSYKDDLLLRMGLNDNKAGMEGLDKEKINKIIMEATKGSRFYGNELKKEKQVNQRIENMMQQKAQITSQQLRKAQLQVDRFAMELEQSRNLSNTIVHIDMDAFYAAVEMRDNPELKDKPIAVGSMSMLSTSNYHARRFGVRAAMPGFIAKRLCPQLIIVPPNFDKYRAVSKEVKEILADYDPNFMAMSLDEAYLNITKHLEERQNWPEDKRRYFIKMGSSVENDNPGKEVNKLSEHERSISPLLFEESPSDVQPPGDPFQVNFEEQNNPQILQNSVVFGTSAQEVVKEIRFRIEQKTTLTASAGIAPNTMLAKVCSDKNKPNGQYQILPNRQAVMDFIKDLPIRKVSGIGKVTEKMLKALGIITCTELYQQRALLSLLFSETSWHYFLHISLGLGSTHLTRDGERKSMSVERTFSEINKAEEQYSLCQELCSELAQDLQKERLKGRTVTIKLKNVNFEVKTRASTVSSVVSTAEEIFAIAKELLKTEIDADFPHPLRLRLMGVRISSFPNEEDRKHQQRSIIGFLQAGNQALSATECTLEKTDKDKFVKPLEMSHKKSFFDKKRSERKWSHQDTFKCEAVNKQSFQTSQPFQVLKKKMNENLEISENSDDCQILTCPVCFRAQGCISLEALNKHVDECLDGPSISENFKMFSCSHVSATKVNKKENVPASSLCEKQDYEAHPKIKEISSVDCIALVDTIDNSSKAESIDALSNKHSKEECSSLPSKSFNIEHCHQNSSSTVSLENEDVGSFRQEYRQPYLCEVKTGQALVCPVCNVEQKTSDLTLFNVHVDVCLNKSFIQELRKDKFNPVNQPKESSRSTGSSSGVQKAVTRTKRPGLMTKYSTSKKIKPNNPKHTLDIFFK
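Fluorescent qHTS in 1536-well format: enzyme (10 nM) and compound sat 15 min at room temperature before 50 nM substrate (final) was added. Signal taken at 0 and 10 min; no-enzyme buffer wells were negative controls.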
POLB inh: blocks human DNA polymerase beta activity; 1.3% of 340,000 active; Pol beta primer extension/strand displacement, fluorescence kinetic; P06746; AID 485314; Potency, µM (titrated, usually from 114 µM), for inactives: at the highest dose activity change, negative = inhibition, hits mostly inhibitors; further: on the % scale 0 is the no-effect control and ±100 the full control effect
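Preincubation: enzyme (10 nM) with compound, 15 min, RT. Reaction: substrate added to 50 nM final. Reads: 0 and 10 min. Analysis: normalized, Hill fit.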
TbPGK inh: blocks T. brucei phosphoglycerate kinase; AID 686980; shares compounds with Pol kappa inh-1; Potency, µM (highest dose often 57.5 µM), without a hit: at the top dose activity change, negative = inhibition, usual class: inhibitors; TbPGK coupled GAPDH assay, Kinase-Glo luminescence; 79% of 500 active; further: on the % scale 0 is the no-effect control and ±100 the full control effect; nearly all actives have a fitted effect of over 65% in size
Pol iota confirm: Confirm cherry-picked inhibitors of human polymerase iota; Pol iota primer extension, TAMRA/BHQ fluorescence; 77% of 1,500 active; AID 720496; shares compounds with Pol kappa inh-1; Potency, µM, hits mostly inhibitors
Pol kappa inh-2: confirmation of human DNA polymerase kappa inhibitors; shares compounds with Pol eta inh-1; 76% of 920 active; purified Pol-kappa, fluorescent strand-displacement substrate; Potency, µM, actives largely listed as inhibitors
Pol eta inh-2: Pol eta (human) inhibition, cherry-pick confirmation. Pol eta primer extension, TAMRA/BHQ fluorescence, 10 min. 64% of 2,600 active. AID 720502. shares compounds with Pol eta inh-1. Potency, µM, actives largely listed as inhibitors
Numbers without * were called inactive; i = inactive; ? = inconclusive; · = no result shown; [ ] = dose if it differs, or a comment. The list is not random: actives were taken first. Their share in the collection is about 2.4%. The call rests on the fitted dose curve; in most records, active means well fitted curve in the direction sought with a large enough effect; inconclusive means small, poorly fitted or top-dose-only effect, or another doubt; inactive means no such curve, though single readings can be large; an effect the other way counts as inactive or inconclusive. Potency means the concentration at half of the fitted maximal effect.

SMILES	Pol eta inh-1	FEN1 inhibitor	Pol iota inh	PGK inhibitor	Pol kappa inh-1	POLB inh	Pol iota confirm	Pol eta inh-2	others
O=c1cc(-c2ccc(O)c(O)c2)oc2cc(O)c(C3OC(CO)C(O)C(O)C3O)c(O)c12 (stereo unspecified)	3.2µM*	?	10µM*	?	20µM*	4.5µM*	42*	19*
CCS(=O)(=O)C1=NN2C(=N)/C(=C\c3ccc(SCc4ccco4)o3)C(=O)N=C2S1	4.5µM*	45µM*	?	?	28µM*	11µM*	38*	17*
Cc1ccc(SC2=C(Sc3ccc(C)cc3)C(=O)c3ccccc3C2=O)cc1	18µM*	-23%	6.3µM*	-5%	5%	1%	?	85*
Cc1ccccc1NC(=O)CSc1nc2ccccc2c2nc(CCn3c(C)nc4ccccc43)nn12	-10%	-2%	16%	-5%	-1%[60.1 µM]	-15%	·	·
O=C(O)c1ccc(-n2ncc(Cl)c(Cl)c2=O)cc1	22µM*	·	·	?	·	·	·	48*	Pol kappa inh-2=30*
O=C(CNC(=O)c1cccnc1)c1ccc(F)cc1	·	11%	-10%	·	-3%	·	·	·
O=[N+]([O-])c1cc(/C=N/n2c(-c3cccnc3)n[nH]c2=S)ccc1Cl	20µM*	56µM*	?	-13%	?	5.6µM*	17*	43*
O=C(COC(=O)COc1ccccc1)Nc1ncc([N+](=O)[O-])s1	10µM*	?	?	-15%	?	·	·	30*	Pol kappa inh-2=12*
O=C(O)c1cc(N2C(=O)C=CC2=O)cc(N2C(=O)C=CC2=O)c1	2.2µM*	10µM*	1.1µM*	?	2.2µM*	·	·	·	TbPGK inh=?
CN(C)S(=O)(=O)c1ccc(Cl)c(NC(=O)COC(=O)/C=C/c2ccco2)c1	?	1%	?	-16%	-30%	?	·	?
COc1ccc(Br)cc1CNC(=O)CN1C(=O)c2cccnc2Oc2ccc(C)cc21	?	-12%	?	9%	-16%	33%	?	·
C=CCn1c(SCC(=O)c2ccc(O)c(O)c2)nnc1-c1ccc(OC)cc1	10µM*	-1%	50µM*	-18%	45µM*	·	?	?
C=C1C(=O)OC2C1CCC(C)C1C=CC(=O)C12C (stereo unspecified)	14µM*	5%	45µM*	-10%	-39%	·	·	?
CCCCNc1c(-c2ccc(OC)c(SC3CCCCC3)c2)nc2ccc(C)cn12	-27%	-14%	-15%	-3%	-17%	·	·	·
Cc1ccc(-n2nc(C(=O)NC(C)C)c(=O)n(C)c2=O)cc1	-3%	-6%	-17%	2%	-8%[60.1 µM]	15%	·	·
C=CCc1cccc2cc(C(=O)Nc3ccc(CC(=O)O)cc3)c(=O)oc12	35µM*	?	?	-13%	?	22µM*	?	67*
COc1ccccc1C(CCN(Cc1cccs1)C(C)=O)c1ccco1 (stereo unspecified)	25µM*	6%	22µM*	-1%	-36%	28µM*	?	76*
Cc1ccc2nc(/C(C#N)=C/c3ccc(-c4cccc(Cl)c4)o3)[nH]c2c1	89µM*	-27%	79µM*	-16%	50µM*	?	19*	67*	Pol kappa inh-2=19*
O=C(CSCc1nc2scc(-c3cccs3)c2c(=O)[nH]1)Nc1ccccn1	-11%	-4%	-27%	2%	-13%	-8%	·	·
CN(C)c1ccc(/C=C/c2c[n+](C)cc3ccccc23)cc1	·	?	-12%	·	-19%	·	·	·
Cc1ccc(-c2cc(C(=O)N/N=C/c3ccc([N+](=O)[O-])o3)c3ccccc3n2)o1	50µM*	5%	?	-16%	?	-9%	?	30*
COC(=O)/C=C/c1cccc(N(Cc2ccc(-c3ccc(N(C)C)cc3)cc2)C(=O)C2CCCCC2)c1	·	·	·	·	6%[60.1 µM]	·	·	·
Cc1cnc(C(=O)OCc2nc3ccsc3c(=O)[nH]2)cn1	10µM*	?	16µM*	-19%	79µM*	·	27*	21*
COc1ccc2nc(C)cc(SCC(=O)N/N=C/c3ccc(O)c(O)c3)c2c1	4.5µM*	?	16µM*	?	28µM*	2.2µM*	?	24*
Cc1ccc(-c2csc(NC(=O)c3ccno3)n2)cc1	45µM*	4%	?	-1%	-24%	14µM*	·	?
SMILES	Pol eta inh-1	FEN1 inhibitor	Pol iota inh	PGK inhibitor	Pol kappa inh-1	POLB inh	Pol iota confirm	Pol eta inh-2	others
CC(C)Nc1nc(-c2ccccc2)nc(-n2ccnc2)n1	-4%	-10%	9%	4%	-6%	0%	·	·
COc1ccc(N2CCN(S(=O)(=O)c3ccc(OC)c(-c4noc(C)n4)c3)CC2)cc1	-17%	-22%	30%	-1%	-7%	?	·	·
O=c1oc2ccccc2cc1-c1cn2ccccc2n1	-11%	-2%	24%	?	0%	7%	·	·	TbPGK inh=?
CCOc1ccc(N(C)C(=O)c2oc(=O)c3ccccc3c2-c2ccccc2)cc1	-18%	-17%	6%	-9%	-10%	?	·	·
O=C(COC(=O)/C=C/c1cccc(F)c1)Nc1ncccn1	28µM*	-4%	50µM*	-11%	?	-27%	42*	48*
O=C(Cc1csc(N2CCOCC2)n1)N/N=C/c1ccc(O)c(O)c1O	?	?	?	-7%	?	?	15*	43*
COC(=O)CCC(=O)OC1(C)C(=O)C2=CN(C3CCCC3)C(c3ccc(OC)cc3)=CC2=C(Br)C1=O (stereo unspecified)	?	-21%	?	-1%	-27%	4%	·	·
